From PubChem BioAssay
Calls of active or inactive are those of the source. Unless noted, how the calls were made is not given here.

How the values were obtained:
[1] = compound effects on lung adenocarcinoma cell viability – A549, calcein-AM fluorescence, 48 h, basal, profiling panel (AID 1162); conditions: higher = more signal; further: test concentration not given here
[2] = compound effects on differentiated 3T3-L1 adipocyte viability – cell-based, 3T3-L1 adipocytes, calcein-AM fluorescence, 48 h, basal, profiling panel (AID 1163); conditions: 3T3-L1 adipocytes viability, higher = more signal; further: test concentration not given here
[3] = compound effects on hepatocellular carcinoma cell viability – HepG2, calcein-AM fluorescence, 48 h, basal, profiling panel (AID 1164); conditions: higher = more signal; further: test concentration not given here
[4] = compound effects on multiple myeloma cell viability – MM1S, calcein-AM fluorescence, 48 h, basal, profiling panel (AID 1165); conditions: higher = more signal; further: test concentration not given here
[5] = calcein-AM signal in unstimulated myeloma cells – cell-based, calcein-AM fluorescence, 48 h, PK04 Diversity Set, profiling panel (AID 1166); conditions: RPMI8226 myeloma viability, higher = more signal;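 further: cells grown under basal conditions without added stimulus; test concentration not given here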
[6] = JC-1 mitochondrial signal, unstimulated HepG2 cells – cell-based, JC-1 fluorescence, 24 h, 100 nL compound, profiling panel (AID 1167); conditions: HepG2 mitochondrial potential, higher = more signal; further: test concentration not given here
[7] = JC-1 mitochondrial signal, unstimulated adipocytes – cell-based, JC-1 fluorescence, 3T3-L1 adipocytes, 24 h, 100 nL compound, profiling panel (AID 1168); conditions: JC-1 mitochondrial fluorescence, higher = more signal, called active from +8 up or from −8 down; further: test concentration not given here
[8] = JC-1 mitochondrial signal, unstimulated myeloma cells – cell-based, JC-1 fluorescence, RPMI8226, 24 h, 100 nL compound, profiling panel (AID 1169); conditions: JC-1 mitochondrial potential fluorescence, higher = more signal; further: test concentration not given here
[9] = JC-1 mitochondrial signal, unstimulated MM1S myeloma – cell-based, JC-1 fluorescence, 24 h, 100 nL compound, profiling panel (AID 1170); conditions: MM1S mitochondrial potential, higher = more signal; further: test concentration not given here
[10] = resazurin metabolic signal in A549 cells – cell-based, resazurin fluorescence, 24 h, PK04 Diversity Set, profiling panel (AID 1171); conditions: A549 viability, higher = more signal, called active from +8 up or from −8 down; further: test concentration not given here
[11] = resazurin metabolic signal in HepG2 cells – cell-based, resazurin fluorescence, 24 h, PK04 Diversity Set, profiling panel (AID 1172); conditions: HepG2 viability, higher = more signal; further: test concentration not given here
[12] = budding yeast growth changes without added modifier – OD600, strain BY4716, 24 h, basal condition, primary screen (AID 1173); conditions: S. cerevisiae BY4716 growth, OD600, 24 h; higher = more signal, called active from +8 up or from −8 down
[13] = viability profiling in MM1S myeloma cells – cell-based, resazurin fluorescence, basal, 24 h, PK04 Diversity Set, profiling panel (AID 1174); conditions: higher = more signal, called active from +8 up or from −8 down; further: test concentration not given here
[14] = biological target: Dihydroorotate dehydrogenase (quinone), mitochondrial (Plasmodium falciparum (isolate 3D7)) (UniProt Q08210); test: inhibition of P. falciparum DHODH – biochemical, C-terminal His tag, absorbance 600 nm, primary screen (AID 1175); conditions: PfDHODH enzyme, DCIP absorbance 600 nm; higher = more signal, called active from +8 up or from −8 down;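 further: recombinant parasite enzyme with a five histidine tag at its C terminus; test concentration not given here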
Chain of Dihydroorotate dehydrogenase (quinone), mitochondrial (Plasmodium falciparum (isolate 3D7)) (Q08210 whole entry, looked up): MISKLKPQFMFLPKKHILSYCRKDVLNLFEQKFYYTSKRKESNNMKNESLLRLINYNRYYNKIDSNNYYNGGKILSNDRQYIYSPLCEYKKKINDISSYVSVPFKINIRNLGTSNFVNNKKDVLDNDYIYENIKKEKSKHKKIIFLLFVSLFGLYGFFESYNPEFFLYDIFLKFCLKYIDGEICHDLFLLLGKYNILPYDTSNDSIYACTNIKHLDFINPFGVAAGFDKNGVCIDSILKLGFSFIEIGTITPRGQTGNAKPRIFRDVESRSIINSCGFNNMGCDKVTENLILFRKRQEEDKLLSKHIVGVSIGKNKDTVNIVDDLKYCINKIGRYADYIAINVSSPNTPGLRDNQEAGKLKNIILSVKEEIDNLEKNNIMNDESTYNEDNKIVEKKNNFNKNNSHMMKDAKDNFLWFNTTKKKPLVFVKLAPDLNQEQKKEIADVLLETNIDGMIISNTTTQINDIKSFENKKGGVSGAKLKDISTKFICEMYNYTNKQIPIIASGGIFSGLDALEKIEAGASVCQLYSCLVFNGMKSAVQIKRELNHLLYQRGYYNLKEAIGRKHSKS

[15] = inhibition of PAO1 biofilm formation – strain PAO1, LB-PBS medium, absorbance 600 nm, primary screen (AID 1176); further: test concentration not given here; conditions: P. aeruginosa PAO1 growth/biofilm, A600, 12 h; higher = more signal
[16] = growth modulation of vineyard yeast isolate – strain RM11-1a, OD600, basal, 24 h, primary screen (AID 1177);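 further: cultures grown under basal conditions with no added stressor; test concentration not given here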; conditions: S. cerevisiae RM11-1a growth, OD600, 24 h; higher = more signal, called active from +8 up or from −8 down
[17] = growth of efflux-deficient E. coli DRC39 – strain DRC39, OD650, 24 h, E. coli filamentation inducers, primary screen (AID 1178);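 further: growth measured as culture turbidity by optical density at 650 nm; test concentration not given here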; conditions: E. coli DRC39 acrAB, higher = more signal, called active from +8 up or from −8 down
[18] = growth of efflux-deficient E. coli DRC39 – strain DRC39, OD650, 48 h, E. coli filamentation inducers, primary screen (AID 1179);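 further: screen aims at cell division blockers that make cells filament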; conditions: E. coli DRC39 delta-acrAB growth, higher = more signal, called active from +8 up or from −8 down
[19] = viability profiling in RPMI8226 myeloma cells – cell-based, resazurin fluorescence, basal, 24 h, PK04 Diversity Set, profiling panel (AID 1180); conditions: higher = more signal;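 further: RPMI8826 multiple myeloma cell line at 5000 cells per well; test concentration not given here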
[20] = biological target: E3 ubiquitin-protein ligase XIAP (Homo sapiens) (UniProt P98170); test: small molecules binding XIAP protein – biophysical, small-molecule microarray, fluorescence 635 nm, primary screen (AID 1181); conditions: higher = more signal;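 further: score merges 667 nm emission and signal to noise over triplicate slides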
Chain of E3 ubiquitin-protein ligase XIAP (Homo sapiens) (P98170 whole entry, looked up): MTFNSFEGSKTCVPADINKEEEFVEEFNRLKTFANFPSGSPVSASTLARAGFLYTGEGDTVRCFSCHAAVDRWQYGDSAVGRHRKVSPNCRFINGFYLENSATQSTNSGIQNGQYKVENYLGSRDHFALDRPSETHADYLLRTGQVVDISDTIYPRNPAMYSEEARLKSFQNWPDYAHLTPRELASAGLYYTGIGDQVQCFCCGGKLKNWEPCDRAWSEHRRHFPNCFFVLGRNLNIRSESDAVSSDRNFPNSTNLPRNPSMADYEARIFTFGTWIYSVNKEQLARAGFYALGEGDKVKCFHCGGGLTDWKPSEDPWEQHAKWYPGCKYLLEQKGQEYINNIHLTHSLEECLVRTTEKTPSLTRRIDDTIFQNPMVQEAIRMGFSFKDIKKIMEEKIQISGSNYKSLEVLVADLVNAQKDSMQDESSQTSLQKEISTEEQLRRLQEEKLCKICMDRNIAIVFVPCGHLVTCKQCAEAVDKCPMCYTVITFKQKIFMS

Structure (SMILES) | z-score [1] | z-score [2] | z-score [3] | z-score [4] | z-score [5] | z-score [6] | z-score [7] | z-score [8] | z-score [9] | z-score [10] | z-score [11] | z-score [12] | z-score [13] | composite z-score [14] | z-score [15] | z-score [16] | z-score [17] | z-score [18] | z-score [19] | composite z-score [20]
O=C(NC1CC1)[C@@H]1c2ccccc2C(=O)N(CC23CC4CC(CC(C4)C2)C3)[C@H]1c1ccc(CO)cc1 | 0.554 | 0.875 | 0.232 | 0.0732 | 0.202 | 1.49 | 0.397 (inactive) | 0.555 | -0.467 | 1.5 (inactive) | 0.658 | -0.498 (inactive) | 0.74 (inactive) | -0.329 (inactive) | 0.338 (inactive) | 0.123 (inactive) | -0.0508 (inactive) | -0.428 (inactive) | 1.07 | 0.141
O=C(NCc1ccccc1)[C@@H]1c2ccccc2C(=O)N(Cc2cc(C(F)(F)F)cc(C(F)(F)F)c2)[C@H]1c1ccc(CO)cc1 | -0.108 | 1.79 | -0.139 | 0.635 | -0.487 | 1.45 | 0.125 (inactive) | -0.586 | -1.15 | -0.281 (inactive) | -0.527 | -0.247 (inactive) | 0.3 (inactive) | 0.819 (inactive) | 0.338 (inactive) | 1.06 (inactive) | 0.324 (inactive) | 0.0181 (inactive) | 1.03 | -0.147
CCC(CC)C(O)C1C=CC2C(=O)N(c3ccccc3)C(=O)C2N1Nc1ccccc1F (stereo not given) | 0.21 | 0.561 | 1.09 | 1.38 | 0.523 | 0.387 | -0.147 (inactive) | -0.231 | -0.817 | 0.0513 (inactive) | 0.85 | 0.153 (inactive) | -0.0479 (inactive) | 1.57 (inactive) | 0.67 (inactive) | -0.0886 (inactive) | -0.551 (inactive) | 0.164 (inactive) | 0.181 | 0.172
C=CCNC(=O)[C@H]1[C@@H]2C(=O)O[C@@H](c3ccccc3)[C@@H](c3ccccc3)N2[C@@H](c2ccccc2OCCO)[C@]12C(=O)N(C(=O)OCCOC)c1ccc(C#Cc3ccc(OC)cc3)cc12 | 0.005 | -0.182 | 0.0823 | -1.05 | -1.15 | 0.421 | 3.69 (inactive) | -0.981 | -1.13 | -0.958 (inactive) | -0.345 | 1.19 (inactive) | -0.637 (inactive) | -0.306 (inactive) | 2.23 (inactive) | 3.16 (inactive) | -0.604 (inactive) | 0.582 (inactive) | -1.17 | -0.113
COc1ccc([Si](C)(C)[C@@H]2[C@@H](CC(=O)N3CCC[C@H]3CO)O[C@]3(C(=O)N(Cc4cccc(N5CCCCC5=O)c4)c4ccccc43)[C@H]2C)cc1 | -0.158 | 0.403 | -1.35 | -2.81 | -4.25 | -2.13 | -0.191 (inactive) | -1.12 | -1.47 | -1.6 (inactive) | -1.26 | -0.51 (inactive) | -2 (inactive) | -0.877 (inactive) | 0.319 (inactive) | 0.625 (inactive) | 0.894 (inactive) | 0.6 (inactive) | -2.68 | 0.0167
NC(=O)NCC#Cc1ccc2c(c1)[C@]1(C(=O)N2)[C@H](c2ccc(OCCO)cc2)N2[C@H](c3ccccc3)[C@H](c3ccccc3)OC(=O)[C@H]2[C@@H]1C(=O)NC[C@H](O)c1ccccc1 | 0.192 | 0.326 | 0.013 | 0.405 | 0.847 | -1.4 | -0.0754 (inactive) | -0.538 | 0.207 | 0.401 (inactive) | 1.12 | 1.63 (inactive) | 0.473 (inactive) | -0.256 (inactive) | 0.489 (inactive) | 2.58 (inactive) | 0.826 (inactive) | 0.107 (inactive) | 1.29 | 0.0697
CN(C)c1ccc(C(O)C2C=CC3C(=O)N(Cc4ccccc4)C(=O)C3N2n2cnnc2)cc1 (stereo not given) | 0.566 | -0.179 | 2.13 | 0.0017 | 1.4 | 0.0219 | 0.522 (inactive) | -0.203 | 1.23 | -1.04 (inactive) | -0.659 | -0.116 (inactive) | -0.253 (inactive) | -0.536 (inactive) | 1.77 (inactive) | -0.794 (inactive) | 0.0571 (inactive) | 0.694 (inactive) | -0.268 | 0.0968
CC(C)C(=C=CC[C@H](O)c1ccccc1OCCO)C[C@H](O)c1cc(Cl)cc(Cl)c1O | 0.884 | 0.271 | 0.601 | -3.42 | -3.2 | -1.1 | 0.427 (inactive) | -0.788 | -1.07 | -0.0216 (inactive) | 0.271 | -5.59 (inactive) | -0.702 (inactive) | -2 (inactive) | 0.731 (inactive) | -0.17 (inactive) | 0.215 (inactive) | -0.0849 (inactive) | -0.628 | -0.0448
O=C1O[C@@H](c2ccccc2)[C@@H](c2ccccc2)N2[C@@H](c3ccc(OCCO)cc3)[C@]3(C(=O)Nc4ccc(C#CCCO)cc43)[C@@H](C(=O)O)[C@H]12 | 1.35 | -0.997 | 0.831 | 0.942 | 0.926 | -0.498 | -0.382 (inactive) | 0.284 | -0.811 | -0.384 (inactive) | -0.0464 | -0.718 (inactive) | 0.314 (inactive) | -1.25 (inactive) | 0.185 (inactive) | 0.575 (inactive) | 0.932 (inactive) | 0.91 (inactive) | 0.104 | 0.104
